Measured values from PubChem BioAssay.
Calls of active or inactive are those of the source.

assay: growth modulation of vineyard yeast isolate – strain RM11-1a, OD600, basal, 24 h, primary screen (AID 1177);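 further: cultures grown under basal conditions with no added stressor; test concentration not given here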; conditions: S. cerevisiae RM11-1a growth, OD600, 24 h; higher = more signal, called active from +8 up or from −8 down

z-score, inactive:
COC(=O)[C@H](Cc1ccc(O)cc1)N[C@@H](/C=C/C1CC1)[C@H](O)Cc1ccccc1 0.0871
COc1ccc(CCNC(=O)[C@@H]2c3ccccc3C(=O)N(Cc3ccccc3OC)[C@H]2c2ccc(CO)cc2)cc1 -0.341
COc1ccc(C(=O)Nc2cccc(CN3C(=O)[C@]4(O[C@H](CC(=O)N5Cc6ccccc6C[C@H]5CO)[C@@H]([Si](C)(C)c5ccc(OC)cc5)[C@@H]4C)c4ccccc43)c2)cc1 2.82
C=CCN1Cc2ccccc2[C@H]2OC(c3ccc(OCCCO)cc3)=N[C@@]2(CCS(=O)(=O)c2ccccc2)C1=O 0.86
C=CCOC(=O)[C@H]1[C@@H]2C(=O)O[C@@H](c3ccccc3)[C@@H](c3ccccc3)N2[C@@H](c2ccc(OCCOC(=O)[C@H]3C[C@H]4C(=O)N[C@@H](CC(C)C)C(=O)N4[C@H]3c3ccc(O)cc3)cc2)[C@]12C(=O)Nc1ccccc12 2.67
CC1CC/C=C\[C@H]2OC34C=CCN(Cn5nnc6ccccc65)C(=O)[C@H]3N(CCCCCCO)C(=O)[C@@H]4C2C(=O)O1 (stereo not given in full) 0.85
[N-]=[N+]=Nc1ccccc1C[C@@]1(C(=O)NCc2ccccc2)N=C(c2ccc(OCCCO)cc2)O[C@@H]1c1ccccc1N=[N+]=[N-] 0.105
Cc1ccc(S[C@]2(C(=O)NCCCN(C)C)CC(=O)N(C3Cc4ccccc4C3)[C@@H]2c2ccc(CO)cc2I)cc1 0.609
CC(C)N1C(=O)c2ccccc2[C@](C)(C(=O)NCC(F)(F)F)[C@@H]1c1ccc(CO)cc1 -0.613
CN(C)CCCC[C@@H]1NC(=O)[C@H]2C[C@@H](C(=O)O)[C@@H](c3ccc(O)cc3)N2C1=O -0.304
O=C1[C@@H]2[C@@H](CC(COc3ccccc3)=C([C@H](O)CCc3ccccc3)[C@@H]2CO)C(=O)N1Cc1ccccc1 1.47
C=C(CCCC)/C(=C/C[C@H](OC(=O)c1ccncc1)c1ccccc1OCCO)c1cc(C(=O)OC)ccc1OC -0.3
CC(C)NC(=O)[C@@]1(C)c2ccccc2C(=O)N(Cc2ccccc2)[C@H]1c1ccc(CO)cc1 -1.29
COc1ccc(C#Cc2ccc3c(c2)[C@]2(C(=O)N3)[C@H](C(=O)O)[C@H]3C(=O)O[C@H](c4ccccc4)[C@H](c4ccccc4)N3[C@@H]2c2ccccc2OCCO)cc1 2.48
CCCCCCc1nc(Cc2cc(OC)c(OC)c(OC)c2)cc2c1[Si](C(C)C)(C(C)C)O[C@H]2c1ccccc1 0.202
O=C1C[C@@](C(=O)NCc2ccccc2)(c2ccc([N+](=O)[O-])cc2)[C@@H](c2ccc(CO)cc2)N1C1CCCCC1 -1.02
O=C(NCc1ccccc1)[C@@H]1c2ccccc2C(=O)N(Cc2cc(C(F)(F)F)cc(C(F)(F)F)c2)[C@H]1c1ccc(CO)cc1 1.06
COc1ccc([Si](C)(C)[C@@H]2[C@@H](CC(=O)N(CCO)Cc3ccccc3)O[C@]3(C(=O)N(Cc4ccc(I)cc4)c4ccccc43)[C@H]2C)cc1 2.45
COCCn1c(C(=O)N(C)C)cc2c1C[C@H]1CN(C(=O)c3ccccc3)[C@@](Cc3ccc(OC)cc3)(C(=O)OC)[C@@H]21 1.03
O=C1C2C=CC(C(O)c3cccs3)N(Nc3ccc([N+](=O)[O-])cc3)C2C(=O)N1c1ccccc1 (stereo not given) -0.0522
O=C1O[C@@H](c2ccccc2)[C@@H](c2ccccc2)N2[C@@H](c3ccc(OCCO)cc3)[C@]3(C(=O)Nc4ccc(C#CC5(O)CCCCCC5)cc43)[C@@H](C(=O)Nc3nc4ccccc4s3)[C@H]12 2.45
CC(C)[Si](C#CCCc1ccccc1)(O[C@H](c1ccccc1)c1cn(Cc2ccccc2)nn1)C(C)C 0.129
COCCOC(=O)N1C(=O)[C@@]2(c3cc(C#CC4(O)CCCCCC4)ccc31)[C@H](c1ccc(O)cc1)N1[C@H](c3ccccc3)[C@H](c3ccccc3)OC(=O)[C@H]1[C@@H]2C(=O)N1CCCCCCC1 0.478
CN1C(=O)C2C(C3CC3)C=C3CN(Cc4cccc(Cl)c4)[C@@H]([C@@H](O)Cc4ccccc4)C3C2C1=O (stereo not given in full) 0.248
C=CCC(OC(C)=O)[C@@H]1[C@@H](N(Cc2ccc(-c3ccccc3)cc2)C(=O)c2cccc3ccccc23)c2cc(OCCCO)ccc2N1C(=O)Cc1ccc(OC)cc1 (stereo not given in full) -0.788
O=C1NC(=O)C2C1C=CC(C(O)c1ccc([N+](=O)[O-])cc1)N2Nc1ccccn1 (stereo not given) 0.485
CCCCC(O)C1C=CC2C(=O)N(c3ccccc3)C(=O)C2N1Nc1ccccc1 (stereo not given) 0.632
COCCOC(=O)N1C(=O)[C@@]2(c3cc(C#Cc4ccc(OC)cc4)ccc31)[C@H](c1ccc(OCCO)cc1)N1[C@H](c3ccccc3)[C@H](c3ccccc3)OC(=O)[C@H]1[C@@H]2C(=O)NC[C@H](O)c1ccccc1 3.81
O=C1O[C@H](c2ccccc2)[C@H](c2ccccc2)N2[C@H]1[C@@H](C(=O)N1CCN(c3ncccn3)CC1)[C@]1(C(=O)Nc3ccc(C#CCCO)cc31)[C@H]2c1ccc(O)cc1 0.254
O=C1C[C@@](C(=O)O)(c2ccc([N+](=O)[O-])cc2)[C@@H](c2ccc(CO)cc2)N1C1CCCCC1 1.3
CN(C)CCCNC(=O)[C@@]1(C)c2ccccc2C(=O)N(Cc2ccc(OC(F)(F)F)cc2)[C@H]1c1ccc(CO)cc1 -0.164
COCCOC(=O)N1C(=O)[C@@]2(c3cc(C#CCCO)ccc31)[C@H](c1ccc(OCCO)cc1)N1[C@H](c3ccccc3)[C@H](c3ccccc3)OC(=O)[C@H]1[C@@H]2C(=O)N1CCCCCCC1 1.13
C#CCN1[C@@H](Cc2ccccc2)C(=O)O[C@H](Cc2ccccc2)[C@@H]1/C=C/C1CC1 0.0761
CC(C)C[C@@H]1NC(=O)[C@@H]2C[C@H](C(=O)NCCCCCCNC(=O)CS)[C@H](c3cccc(OCCO)c3)N2C1=O 1.11
CCCCCC1=C2CNC(CC(C)C)(C(=O)OC)C=C2C(C)C1=O (stereo not given) 0.915
